Assay outcomes from PubChem.
In the library only some 19% were active in any assay of this set; here they are far more common.
IL-1B inflam inh = qHTS for Inhibitors of Inflammasome Signaling: IL-1-beta AlphaLISA Primary Screen; THP-1 LPS/ATP IL-1B secretion, AlphaLISA, 16 h; active compounds read low; activity change, % at 57.5 µM; 4.7% of 360,000 active; in the data active = activity change below about -50%; inconclusive = mostly about -30% to -49%
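Secreted IL-1B measured by AlphaLISA bead assay after 16 h compound exposure of THP-1 cells; compounds (final up to 57.5 uM) added 1 h before LPS (250 ng/mL) and ATP (1.25 mM) stimulation; lower signal means less secretion.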
HT1080 IDH1KD tx = qHTS for induction of synthetic lethality in tumor cells producing 2HG: qHTS for the HT-1080-IDH1KD cell line. Potency, µM (highest dose often 46.1 µM), without a hit: top-dose activity, negative = toxicity, actives largely listed as cytotoxic. AID 686971, 2013. HT-1080 IDH1 knockdown viability, ATP luminescence, 48 h. 2% of 360,000 active;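 note: potency is the fitted concentration of half-maximal effect; 0% = DMSO wells and -100% = cell-free medium wells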
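HT-1080-IDH1KD cells (IDH1 knocked down), 750/well in RPMI with 5% FBS, treated with compound 48 h at 37 degrees C. Viability by CellTiter-Glo luminescence, normalised to DMSO and no-cell wells; concentration-response curves classed.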
HT1080-NT tox = qHTS for induction of synthetic lethality in tumor cells producing 2HG: qHTS for the HT-1080-NT fibrosarcoma cell line. HT-1080-NT fibrosarcoma viability, CellTiter-Glo ATP luminescence, 48 h. Potency, µM (highest dose often 46.1 µM), inactives show at the top dose activity, negative = less viability, usual class: cytotoxic. 1.6% of 360,000 active. AID 686970, 2013;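 note: NT is the 2HG producing partner of a matched IDH1 knockdown line; potency is the fitted concentration of half-maximal effect; 0% = DMSO-treated cells and -100% = media-only wells without cells; nearly all actives have a fitted effect of over 55% in size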
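Viability of the 2HG-overproducing fibrosarcoma line after 48 hours of compound exposure at 37 degrees C was determined by luminescence with CellTiter-Glo, and concentration-effect curves were then fitted and categorized.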
DT40 TDP1 CPT = qHTS for Inhibitors of human tyrosyl-DNA phosphodiesterase 1 (TDP1): qHTS in cells in presence of CPT; chicken DT40 Tdp1-/-;hTDP1 cells + 20 nM CPT, ATP luminescence, 48 h; Potency, µM (titrated, usually from 46.2 µM), for the others: at the top dose activity change, negative = growth inhibition, hits mostly inhibitors; AID 686979, 2013; 12% of 420,000 active; note: potency is the fitted concentration of half-maximal effect; nearly all actives have a fitted effect of over 55% in size
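Cell growth measured by CellTiter-Glo luminescence after a minimum 48 h, 37 C compound exposure with 20 nM CPT in Tdp1-knockout DT40 cells stably expressing hTDP1, seeded 400/well; qHTS titration format.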
TDP1 cell noCPT = qHTS for Inhibitors of human tyrosyl-DNA phosphodiesterase 1 (TDP1): qHTS in cells in absence of CPT. AID 686978, 2013. DT40 Tdp1-/- hTDP1 cells, no CPT, ATP luminescence, 48 h. 15% of 420,000 active. Potency, µM (doses to about 46.2 µM), for the others: at the top dose activity change, negative = growth inhibition, usual class: inhibitors; note: potency is the fitted concentration of half-maximal effect; nearly all actives have a fitted effect of over 55% in size
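Readout: luminescence from CellTiter-Glo after 30 min in the dark at RT. Cells: DT40 Tdp1-/- with stable hTDP1, 400/well. Exposure: compounds alone, ≥48 hr, 37 °C.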
* hit, by the source's call; ? = inconclusive; / = no result shown; [ ] = remark or other dose. Unless noted, calls come from the whole dose curve; as a rule, active = well fitted curve in the direction sought with a large enough effect; inconclusive = small, poorly fitted or top-dose-only effect, or another doubt; inactive = no such curve, though single readings can be large; an effect the other way counts as inactive or inconclusive. Unless noted, % is set by controls: 0 for no effect and ±100 for the full control effect.

SMILES	IL-1B inflam inh	HT1080 IDH1KD tx	HT1080-NT tox	DT40 TDP1 CPT	TDP1 cell noCPT
CNc1nc(SCC(=O)Nc2ccccc2)nc(N2CCOCC2)n1	-6.3	-0.8%	-11.1%	-9.7%	-26.8%
O=C(c1ccc(Cl)cc1)N1CCOc2ccccc21	-3.8	-0.8%	-6.5%	?	?
CC12CCC(=O)N1C(C(=O)Nc1nc3ccc(Cl)cc3s1)CS2 (stereo not drawn)	-84.0*	-16.4%	-25.6%	3.6%	?
O=C(O)C(c1ccccc1)N1CCCC1 (stereo not drawn)	0.0	29.6%	29.0%	-2.9%	-1.0%
O=c1[nH]cc(S(=O)(=O)N2CCCc3ccccc32)c(=O)[nH]1	9.0	4.0%	9.2%	7.0%	19.8%
CC(=O)OCc1cnc(C)c2oc(=O)c(C(=O)Nc3cc(F)ccc3C)cc12	/	/	/	4.7%	-3.2%
Cc1ccc2nc(/C(C#N)=C/c3ccc(-c4ccc(F)cc4F)o3)[nH]c2c1	/	/	/	2.91µM*	5.17µM*
CC1=N/C(=C\c2ccc([N+](=O)[O-])cc2)C(=O)N1c1cc(Cl)ccc1C	-17.9	0.0%	-4.8%	10.3µM*	9.2µM*
O=C(N/N=C/c1cn(-c2cccs2)nc1-c1ccccc1)c1ccccc1Br	?	-29.5%	-15.1%	23.1µM*	23.1µM*
O=C(CSc1nn(-c2ccccc2)c(=S)s1)NC(=O)NCc1ccco1	-1.8	?	0.9%[9.24 µM]	-17.7%	?
COc1ccc(/C=N/Nc2nncn2N)cc1Br	?	?	16.4µM*	?	?
O=C(O)COc1ccccc1/C=N/NC(=O)c1cc2ccccc2cc1O	9.2	-29.3%	-30.6%	-11.1%	9.1%
CCc1nc(OCc2ccco2)c2sc3nc4c(cc3c2n1)COC(C)(C)C4	3.7	-3.5%	-21.4%	25.9µM*	16.4µM*
O=c1c(F)cn(C2CCCO2)c(=O)n1Cc1ccc(Cl)cc1 (stereo not drawn)	-17.4	-6.9%	-0.4%	?	-14.3%
Cc1ccccc1N=C(c1ccccc1)C1C(=O)c2ccccc2C1=O	-18.6	?	?	10.3µM*	10.3µM*
CCCCCCNC(=O)O[C@H]1C[C@H](C(=O)OC)[C@H](C(=O)OC)C2CN(S(=O)(=O)c3ccc(C)cc3)C[C@@]21O (stereo partly drawn)	-29.2	-0.8%	-13.7%	?	?
COC(=O)C1=C(C)N(c2ccc(C)c(C)c2)/C(=C/c2cccs2)C1=O	2.1	-3.5%	0.7%	15.8µM*	15.8µM*
CCOC(=O)c1c(C)cc(=O)oc1C	4.4	11.5%	1.3%	0.7%	-6.7%
O=C(Nc1nc(-c2ccccn2)cs1)c1ccc2c(c1)OCCO2	54.8	?	-23.0%	3.26µM*	3.26µM*
O=C(NCc1cccnc1)c1ccc([N+](=O)[O-])o1	-66.9*	?	?	?	?
COc1ccc(OC)c(CN2CCN(C(=O)CNC(=O)c3ccc(C(C)(C)C)cc3)CC2)c1	-5.3	-1.8%	-1.6%	?	?
COc1cc2nc(CN3CCN(S(=O)(=O)c4cc(C)ccc4C)CC3)[nH]c(=O)c2cc1OC	-11.5	?	?	?	?
N#CC1=C(N)Oc2cc(N)ccc2C1c1cccc(F)c1 (stereo not drawn)	-14.2	2.31µM*	2.91µM*	?	?
Cc1c(C(=O)N2CCC(C)CC2)c(S(=O)(=O)NCc2ccccc2)c(C)n1C	/	/	/	-1.3%	-9.5%
COc1ccc2cc(OCC(=O)NNC(=O)Nc3ccc(C(C)=O)cc3)ccc2c1	-7.6	?	-6.1%	?	?
SMILES	IL-1B inflam inh	HT1080 IDH1KD tx	HT1080-NT tox	DT40 TDP1 CPT	TDP1 cell noCPT
CC(C)NC(=O)Nc1ccc2c(c1)C(=O)N([C@H](C)CO)C[C@@H](C)[C@@H](CN(C)C(=O)NC1CCCCC1)O2	-4.0	12.3%	2.7%	1.0%	-1.8%
COc1ccc2c(c1)C1NC(=S)NC(C)(O2)C1C(=O)Nc1ccc(C)cc1C (stereo not drawn)	-56.4*	-3.9%	-0.9%	-3.7%	?
COc1ccc(S(=O)(=O)NCC(=O)Nc2ccc(F)cc2)cc1	6.0	0.0%	7.4%	-23.1%	?
COc1ccc2c(=O)c(OC)c(-c3ccccc3)oc2c1	/	/	/	?	7.31µM*
CN(C)S(=O)(=O)n1cc(/C=C(\NC(=O)c2ccccc2)C(=O)NCCN2CCOCC2)c2ccccc21	7.9	-20.3%	-3.9%	-19.2%	-13.1%
CCN1CCN(c2c(S(=O)(=O)c3ccc(Cl)cc3)cnc3ccccc23)CC1	/	/	/	13µM*	?
Cc1ccc2[nH]c(=S)cc(C)c2c1	-2.8	-8.7%	-3.2%	?	?
COc1nc(NCc2cccnc2)nc(NC2CCCCC2)n1	-11.1	-2.3%	3.4%	6.9%	-2.3%
CN1C2C=C3C(C#N)=C(N)C(C#N)(C#N)[C@H](c4c(F)cccc4F)[C@H]3C1CC2 (stereo partly drawn)	-92.5*	-13.0%[9.24 µM]	?	7.31µM*	10.3µM*
COCCNC(=O)C1(C)CCN(Cc2cccc(Oc3ccccc3)c2)C1 (stereo not drawn)	27.8	9.7%	6.2%	?	?
Cc1ccc(S(=O)(=O)c2cn(C)c3cc(N4CCCCCC4)c(F)cc3c2=O)cc1	/	/	/	?	16.4µM*
Cc1ccccc1S(=O)(=O)N1C[C@H]2CON(C)[C@H]2C[C@H]1c1cccc(-c2ccc(C#N)cc2)c1	-11.5	-11.5%	0.3%	20.6µM*	?
O=C(CN1CCCCC1)Nc1ccc(NC(=O)c2ccccc2Cl)cc1Cl	/	-1.1%	-0.6%	-18.0%	?
CCOC(=O)c1cccc(NC(=O)c2cnc3ccccc3n2)c1	-12.7	17.0%[9.24 µM]	13.7%	?	25.9µM*
O=C(O)/C=C/C(=O)Nc1ccccc1SC(F)(F)C(F)(F)C(F)(F)F	-104.3*	-0.6%	2.3%	?	?
